Source: PubChem BioAssay
Compounds with a hit are over-represented: about 7.4% of the library has one in this group of screens.
HEK293 cAMP cs: qHTS Assay for Agonists of the Thyroid Stimulating Hormone Receptor: Activators of Intracellular cAMP Concentrations in Parental HEK 293; 73,000 tested, 2.5% active; AID 938, 2007; parental HEK293 CNG cAMP sensor, membrane potential fluorescence; Potency, µM (highest dose often 57.1 µM), hits mostly activators; note: nearly all actives have a fitted effect of over 55% in size
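Parental HEK 293 cells stably expressing a cAMP-gated CNG channel were loaded with membrane potential dye containing 100 uM RO 20-1724 for 60 min. Compound added for 30 min; depolarization read as fluorescence intensity at 590 nm.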
Tau fil binding: qHTS Assay for Tau Filament Binding; Potency, µM (titrated, usually from 57.1 µM); 71,000 tested, 2% active; recombinant tau filaments, thioflavin S fluorescence, 15 h; filaments grown with octadecylsulfate alongside compound; AID 596, 2007; Microtubule-associated protein tau (Homo sapiens), P10636;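 note: actives lower thioflavin S fluorescence by blocking filaments or displacing dye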
Target sequence (P10636 whole entry, looked up): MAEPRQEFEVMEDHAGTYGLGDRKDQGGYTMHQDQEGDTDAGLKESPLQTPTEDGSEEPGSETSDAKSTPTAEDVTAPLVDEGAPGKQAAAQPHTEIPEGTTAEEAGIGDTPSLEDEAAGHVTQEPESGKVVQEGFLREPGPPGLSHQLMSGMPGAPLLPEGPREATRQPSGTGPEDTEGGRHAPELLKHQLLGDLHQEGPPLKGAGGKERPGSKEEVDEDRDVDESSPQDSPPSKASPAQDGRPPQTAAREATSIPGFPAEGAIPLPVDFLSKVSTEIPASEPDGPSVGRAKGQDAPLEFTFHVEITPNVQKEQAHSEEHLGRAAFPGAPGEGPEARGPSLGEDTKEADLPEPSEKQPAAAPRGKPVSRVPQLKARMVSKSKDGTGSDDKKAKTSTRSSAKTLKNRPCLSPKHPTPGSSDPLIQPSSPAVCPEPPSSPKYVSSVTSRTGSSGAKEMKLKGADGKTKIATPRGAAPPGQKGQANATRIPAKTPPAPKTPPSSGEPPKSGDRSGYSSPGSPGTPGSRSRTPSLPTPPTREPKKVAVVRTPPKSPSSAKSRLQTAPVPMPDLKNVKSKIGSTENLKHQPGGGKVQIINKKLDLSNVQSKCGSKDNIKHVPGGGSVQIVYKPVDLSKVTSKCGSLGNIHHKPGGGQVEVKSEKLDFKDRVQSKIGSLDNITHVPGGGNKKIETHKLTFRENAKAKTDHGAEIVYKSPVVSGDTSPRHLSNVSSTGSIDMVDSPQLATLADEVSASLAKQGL
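Quantitative HTS: thioflavine S signal from ODS-induced tau filaments, excited at 450 nm, emission 510 nm. Conditions: 1 uM tau, 30 uM ODS, 15 h at 37 C, pH 7.4.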
ERK AVP inh: qHTS Assay for Inhibitors of the ERK Signaling Pathway using a Homogeneous Screening Assay; HEK293-V1b, vasopressin-stimulated pERK AlphaScreen; AID 995, 2007; Potency, µM (series often up to 57.5 µM), usual class: inhibitors; 72,000 tested, 0.99% active; note: nearly all actives have a fitted effect of over 55% in size
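Overnight-seeded V1b-HEK293 cells in 1% FBS got compound, then vasopressin (25 nM final, 5 min, 37C), then lysis buffer. AlphaScreen detection of phospho-ERK; activity normalized to basal and full-stimulation controls.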
TSHR ag: qHTS Assay for Agonists of the Thyroid Stimulating Hormone Receptor | Potency, µM (highest dose often 57.1 µM), most hits filed as activators | HEK293-CNG-TSHR cells (CNG channel as cAMP sensor), membrane potential dye, cAMP | 73,000 tested, 0.48% active | AID 926, 2007; active = well fitted activation curve with a large enough effect in the main read-out, with a control signal flat, not every such curve was filed as active; inconclusive = small, poorly fitted or top-dose-only effect, or a change in a side signal; inactive = no such curve, though single readings can be large or run the other way; reference of the percent scale not stated here;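 note: the control signal comes from parental cells without the receptor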
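HEK 293 cells stably expressing TSHR and a modified CNG channel, with CNG-only parental cells as counterscreen, were preloaded 60 min at room temperature with membrane potential dye containing 100 uM RO 20-1724. Compound exposure was 30 min, and depolarization was read as fluorescence at 590 nm.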
CRE-bla Fsk: Cell signaling CRE-BLA (Fsk stim). CHO CRE-bla reporter (cAMP response element driving beta-lactamase), forskolin EC10, beta-lactamase ratio. Potency, µM (doses to about 38.2 µM), hits mostly activators. 71,000 tested, 2.5% active. AID 662, 2007; active = well fitted activation curve with a large enough effect in the signal ratio, with a control signal flat, not every such curve was filed as active; inconclusive = small, poorly fitted or top-dose-only effect, or effect the other way, or a change in a side signal; the % refers to the signal ratio
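Beta-lactamase reporter under a cAMP responsive element in CHO cells; compounds tested in titration series against EC10 NKH 477, 3 h at 37 °C. Read-out: CCF4 FRET ratio 460nm/530nm (excitation 405nm) giving %Activity, fitted to AC50.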
Of the large screens only hits and unclear results are named; the others gave an inactive call; ! = repeats disagree. Unless noted, calls come from the whole dose curve; as a rule, active = well fitted curve in the direction sought with a large enough effect; inconclusive = small, poorly fitted or top-dose-only effect, or another doubt; inactive = no such curve, though single readings can be large; an effect the other way counts as inactive or inconclusive.

Cc1ccc(S(=O)(=O)c2c(N)n(CCN3CCOCC3)c3nc4ccccc4nc23)cc1C	none
Cc1cc(C)c2c(CN3CCN(C)CC3)cc(=O)oc2c1	none
COc1ccc(-n2c(C)cc(C(=O)Cn3c(NCCO)nc4ccccc43)c2C)cc1	ERK AVP inh 10µM
CC(C)(C)n1nnnc1C(c1ccccc1F)N(Cc1ccco1)CC1CCCO1 (configuration not stated)	HEK293 cAMP cs 12.6µM, TSHR ag inconclusive
C=CCNC(=O)c1c(N)n(-c2ccc3c(c2)OCO3)c2nc3ccccc3nc12	CRE-bla Fsk 1µM
N#C/C(=C\N1CCNC1=S)C(=O)c1ccc2ccccc2c1	none
CCCNC(=O)OC[C@@H]1O[C@H](CCO/N=C(\C)CCN2CCCCc3nc(C)c(C)cc32)C=C[C@@H]1Oc1ccc(OC)cc1	none (no result: Tau fil binding, CRE-bla Fsk)
N#CCCCSc1nnc(-c2ccc(Cl)cc2)n1-c1ccccc1	HEK293 cAMP cs 25.1µM, TSHR ag inconclusive
C=CCn1c(SCC(O)Cn2c3ccccc3c3ccccc32)nnc1-c1ccco1 (configuration not stated)	HEK293 cAMP cs 25.1µM, TSHR ag inconclusive
CCOCCc1nnc(NC(=O)c2cc(OC)c(OC)c(OC)c2)s1	CRE-bla Fsk 10µM
C=CCN(CC=C)c1nc2ccccc2nc1C(C#N)C(=O)OCCOC (configuration not stated)	HEK293 cAMP cs inconclusive, TSHR ag inconclusive, CRE-bla Fsk 15.8µM
CCOC(=O)C(C)Sc1nnc(-c2ccccc2O)n1-c1ccc(C)cc1 (configuration not stated)	HEK293 cAMP cs 20µM, TSHR ag inconclusive
O=C(N1CCOCC1)C1(c2ccccc2)CCCCC1	none
CC[C@H]1CC[C@H]2[C@@H]3CC=C4C[C@H](OC(C)=O)[C@@H](N)C[C@@]4(C)[C@H]3CC[C@@]12C	none
COc1ccc(OCC(O)Cn2c(=N)n(CCN3CCOCC3)c3ccccc32)cc1 (configuration not stated)	none
CCCOC(=O)c1sc2nc3c(cc2c1N)C(=O)CCC3	none
Nc1c(C(=O)NCC2CCCO2)c2nc3ccccc3nc2n1-c1ccccc1 (configuration not stated)	CRE-bla Fsk 13µM
Nc1ccccc1NC1=CC(=O)CC(c2ccco2)C1 (configuration not stated)	Tau fil binding 16µM, ERK AVP inh inconclusive
Cc1cc(-c2nnco2)c(C)n1-c1ccccc1	HEK293 cAMP cs 20µM, TSHR ag inconclusive, CRE-bla Fsk inconclusive
N[C@@H](Cc1c[nH]c2ccc([N+](=O)[O-])cc12)C(=O)O	none
CC(C)(CC(=O)Nc1ccccc1)C(=O)O	none
Nc1nnc(N2CCc3ccccc32)s1	ERK AVP inh 15.8µM
COC(=O)c1ccc(C(NC(=O)OCc2ccccc2)/C(I)=C/[C@@H](C)C(=O)NCc2ccc(OC)c(O)c2)cc1 (some centres not stated)	TSHR ag 25µM
O=[N+]([O-])c1cc(C(F)(F)F)ccc1Cl	none
CCC(c1nnnn1Cc1ccco1)N(Cc1cc2cc(C)cc(C)c2[nH]c1=O)CC1CCCO1 (configuration not stated)	HEK293 cAMP cs 20µM, TSHR ag inconclusive
CN(C)c1ncnc2ccc(-c3ccoc3)cc12	ERK AVP inh inconclusive
NC(=O)c1cc2ccc(O)cc2oc1=NCc1ccccc1	CRE-bla Fsk inconclusive
C=C[C@@]1(C)CC(=O)[C@@]2(O)[C@@]3(C)[C@@H](O)CCC(C)(C)[C@@H]3[C@H](O)[C@H](OC(C)=O)[C@@]2(C)O1	HEK293 cAMP cs 0.079µM, Tau fil binding inconclusive, ERK AVP inh 1.3µM, TSHR ag inconclusive, CRE-bla Fsk inconclusive
N#Cc1c(N)n(CCCN2CCOCC2)c2nc3ccccc3nc12	CRE-bla Fsk 12.6µM
COC(=O)c1ccc(Oc2cc(C)nc(-n3nc(C)cc3C)n2)cc1	HEK293 cAMP cs 16µM, ERK AVP inh inconclusive, TSHR ag inconclusive, CRE-bla Fsk inconclusive
Nc1cc2c(nc3c4ccccc4c(N)cc3[n+]2-c2cccc3ccccc23)c2ccccc12 (tested in a mixture with another compound)	Tau fil binding 0.631µM, ERK AVP inh inconclusive, CRE-bla Fsk inconclusive
COc1ccc(-n2c(=O)c(-c3cccc(Cl)c3)nc3cncnc32)cc1	CRE-bla Fsk inconclusive
CNCCCCCCCCSc1nc(C(C)C)ccc1C(=O)c1cccs1	Tau fil binding 13µM
COC(=O)c1ccc(C(NC(=O)OCc2ccccc2)/C(C)=C/[C@@H](C)C(=O)NC2CCCCC2)cc1 (some centres not stated)	HEK293 cAMP cs 16µM, TSHR ag inconclusive
CCOC(=O)c1ccc(Oc2nc(NC(C)(C)C)nc(N(C)C)n2)cc1	HEK293 cAMP cs 25µM, TSHR ag inconclusive
COc1ccc(CNc2ncnc3ccc(-c4ccccc4CN(C)C)cc23)c(OC)c1	TSHR ag inconclusive
Cn1nnnc1Sc1ncnc2scc(-c3ccccc3)c12	HEK293 cAMP cs inconclusive, Tau fil binding inconclusive, TSHR ag inconclusive, CRE-bla Fsk 0.5µM
COC(=O)c1sc(N2C(=O)c3oc4ccccc4c(=O)c3C2c2cccs2)nc1C (configuration not stated)	none
CCCCn1c(CN2C(=O)c3ccccc3C2=O)nc2ccccc2c1=O	TSHR ag 20µM
CCN(CC(=O)Nc1ccc2c(c1)CCC2)Cc1nc2ccccc2c(=O)[nH]1	HEK293 cAMP cs inconclusive, ERK AVP inh inconclusive, TSHR ag inconclusive, CRE-bla Fsk inconclusive
CCCc1cc(C(N)=O)c(NC(=O)c2cc(C)on2)s1	Tau fil binding 31.6µM
O=C(CSc1nc2ccccc2n1-c1ccccc1)NCC1CCCO1 (configuration not stated)	none
COc1nc(OCCNC(=O)Nc2ccccc2)nc(N(C)C)n1	CRE-bla Fsk inconclusive
O=C(O)C[n+]1ccccc1	none
COc1ccc(NC2c3ncccc3C(=O)N2Cc2ccccc2)c(OC)c1 (configuration not stated)	Tau fil binding 16µM
Cn1nnnc1Sc1ncnc2scc(-c3ccc(F)cc3)c12	Tau fil binding inconclusive, CRE-bla Fsk inconclusive
C[N+](C)([O-])CCC=C1c2ccccc2CCc2ccccc21	none
CC(C)Oc1ccccc1C1CC(=O)Nc2cc3c(cc21)OCCO3 (configuration not stated)	HEK293 cAMP cs inconclusive, ERK AVP inh 15.8µM, TSHR ag inconclusive, CRE-bla Fsk 6.31µM
CN(Cc1ccccc1)c1oc(COc2ccccc2F)nc1C#N	HEK293 cAMP cs 25.1µM, ERK AVP inh inconclusive, TSHR ag inconclusive
N#C[C@H](c1ccccc1)N1CCCN([C@@H](C#N)c2ccccc2)C1c1ccccc1O (some centres not stated)	none
CCCCCC1NC(=O)NC1CCCCCC(=O)O (configuration not stated)	none
